The values that follow come from PubChem BioAssay (EPA / NIEHS).

Records with an inconclusive call do not appear. Activity calls are given as the source filed them. The calls were made as follows: active = hit-call score of the fitted dose curve at least 0.9, where 1 is the maximum; inconclusive = response in the unintended direction; inactive = score below 0.9.

This assay is described as follows: Tanguay_ZF_120hpf_PFIN_legacy: (Legacy) Oregon State University Tanguay Lab 120 Hour Post-fertilization zebrafish Assay for Pectoral Fin Malformation (AID 2283648).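 Also: each larva judged yes or no for fin defect by brightfield with dead larvae skipped.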 The method, then: Tanguay_ZF_120hpf_legacy is a whole embryo, multiplexed endpoint assay using zebrafish larvae exposed for 120 hours post fertilization on a 96-well plate.Tanguay_ZF_120hpf_PFIN_legacy is one of one assay component(s) measured or calculated from the Tanguay_ZF_120hpf_legacy assay. It is designed to make measurements of zebrafish development as detected with brightfield microscopy of developing zebrafish embryos.Data from the assay component Tanguay_ZF_120hpf_PFIN_legacy was analyzed into 1 assay endpoints. This assay endpoint, Tanguay_ZF_120hpf_PFIN_legacy, was analyzed in the positive analysis fitting direction relative to DMSO as the negative control and baseline of activity. Using a type of morphology reporter, gain-of-signal activity can be used to understand changes in developmentals as they relate to the whole embryo. To generalize the intended target to other relatable targets, this assay endpoint is annotated to the zebrafish development intended target family, where the subfamily is pectoral fin morphogenesis.
Zebrafish husbandry: Tropical 5D wild-type adult zebrafish were housed in at an approximate density of 1000 per 100 gallon tank at the Sinnhuber Aquatic Research Laboratory, Oregon State University, Corvallis, OR. Each tank was kept at standard laboratory conditions of 28C on a 14-h light/10-h dark photoperiod in fish water consisting of reverse osmosis water supplemented with a commercially available salt (Instant Ocean). Spawning funnels were placed into the tanks the night prior, and embryos were collected and staged. To increase bioavailability, the chorion was enzymatically removed using pronase (63.6mg/ml, >/= 3.5U/mg, Sigma-Aldrich: P5147) at 4 hours post fertilization (hpf) using a custom automated dechorionator.Chemical exposures: Six hpf dechorionated embryos were placed 1 embryo per well in a 96-well plate prefilled with 90 ul of EM using automated embryo placement systems (AEPS). Ten microliters of each row of dilution plate 2 was added to 2 exposure plates. The final DMSO concentration used was 0.64% (vol/vol). Thirty-two embryos were also exposed to 5uM trimethyltin chloride (positive control). Plates were sealed to prevent evaporation and foil covered to reduce light exposure and kept in a 28C incubator. Embryos were statically exposed until 120 hpf. At 24 hpf, embryos were assessed for photomotor response using a custom photomotor response analysis tool (PRAT) and for developmental toxicity endpoints (MO24: mortality at 24 hpf, DP: developmental progression, SM: spontaneous movement, and NC: notochord distortion). At 120 hpf, locomotor activity was measured using Viewpoint Zebralab and assessed for 18 endpoints. Zebrafish acquisition and analysis program (ZAAP), a custom program designed to inventory, acquire, and manage zebrafish data, was used to collect developmental endpoints as either present or absent (i.e., binary responses were recorded). If mortality occurred for an embryo (at either 24 or 120 hpf), the non-mortality endpoints were not measured.
On to `O=S(=O)(O)c1ccc(N=Nc2c(O)ccc3cc(S(=O)(=O)O)ccc23)cc1`, for which the molecule was called inactive.
On the same count and under the same terms, the same measure for `CCN(CC)C(=S)SSC(=S)N(CC)CC`: “inactive”.
With `CCCCCCOC(=O)CC(CC(=O)OCCCCCC)(OC(=O)CCC)C(=O)OCCCCCC`, the call was inactive.
As to `CC(C)C(=O)Nc1ccc([N+](=O)[O-])c(C(F)(F)F)c1`, the molecule was classed as inactive.
Turning to `O=C(O)[C@H](O)[C@@H](O)C(=O)O`, the call was inactive.
With `O=S1(=O)CCCO1`, the outcome was inactive.
`c1ccc(C(O[C@@H]2CCCN(CCc3ccc4c(c3)OCO4)C2)c2ccccc2)cc1`: the AC50 is 33.4 µM (active).
Turning to `Cc1ccc(S(=O)(=O)NC(=O)NN2CCCCCC2)cc1`, the result was inactive.
Turning to `OC[C@H]1O[C@@H]2O[C@H]3[C@H](O)[C@@H](O)[C@@H](O[C@H]4[C@H](O)[C@@H](O)[C@@H](O[C@H]5[C@H](O)[C@@H](O)[C@@H](O[C@H]6[C@H](O)[C@@H](O)[C@@H](O[C@H]7[C@H](O)[C@@H](O)[C@@H](O[C@H]1[C@H](O)[C@H]2O)O[C@@H]7CO)O[C@@H]6CO)O[C@@H]5CO)O[C@@H]4CO)O[C@@H]3CO`, the result was inactive.
Consider `OC(Cn1cncn1)(Cn1cncn1)c1ccc(F)cc1F`, for which the outcome was inactive.
Take `NC(N)=O`: the result was inactive.
`C[C@@H](Oc1ccc(CNC(=O)c2cccnc2Oc2ccc3c(c2)OCO3)c(F)c1)C(=O)O`: the molecule was classed as inactive.
The same measure, in the same setting: with `Nc1ccn([C@@H]2O[C@H](CO)[C@@H](O)[C@@H]2O)c(=O)n1` the entry was “inactive”.
In the case of `O=C(O)c1cccc(C[C@@H]2COc3ccc(OCc4nc5cc(F)ccc5s4)cc3[C@@H]2O)c1`, the molecule was classed as inactive.
Take `OCc1ccccc1`: the molecule was classed as inactive.
Regarding `NC(=O)N1c2ccccc2C=Cc2ccccc21`, the molecule was classed as inactive.
Still for that read-out and setting: the same measure for `NC(=O)NN=Cc1ccc([N+](=O)[O-])o1`: “inactive”.
As for `COc1cc2c(c(OC)c1OC)-c1ccc(OC)c(=O)cc1[C@@H](NC(C)=O)CC2`, the AC50 was 21 µM (active).
On to `CC(C)CC(C)O` (stereo not given), for which the result was inactive.
Still for that read-out and setting: with `OCCOCCOCCO` the entry was “inactive”.
`CCCCCCCC1CCC(=O)O1` (stereo not given): the AC50 is 51.5 µM (active).
Take `CCOc1ccc2[nH]cc(C(=O)NCc3ccccc3)c(=O)c2n1`: the outcome was inactive.
Consider `NC(=O)N(O)[C@@H]1COc2cc(OCc3ccccc3)ccc21`, for which the molecule was called inactive.
Turning to `CNC(C)=O`, the molecule was classed as inactive.
`CCCCC(CC)C(=O)OCCOCCOCCOC(=O)C(CC)CCCC` (stereo not given): the molecule was called inactive.
Turning to `CC[C@H](C)C(=O)O[C@H]1C[C@H](O)C=C2C=C[C@H](C)[C@H](CC[C@@H](O)C[C@@H](O)CC(=O)O)[C@H]21`, the outcome was inactive.
In the case of `CC(=O)c1ccccc1`, the result was inactive.
As for `O=c1[nH]cnc2c1ncn2[C@H]1CC[C@@H](CO)O1`, the call was inactive.
In the case of `O=C1CN(N=Cc2ccc([N+](=O)[O-])o2)C(=O)N1`, the result was inactive.
Same read-out and setting: the same measure for `c1ccc2ncccc2c1`: “inactive”; for `OCC(CO)(CO)CO`: “inactive”; for `Cc1nc(-c2ccccn2)ncc1C(=O)Nn1cc(C)c2cc(F)ccc21`: “inactive”.
As to `CCOC(N)=O`, the call was inactive.
On the same count and under the same terms, the same measure for `C=CCc1cc(S(=O)(=O)c2ccc(O)c(CC=C)c2)ccc1O`: “inactive”; for `OCCNCCO`: “inactive”; for `CCCc1ccccc1`: “inactive”.
As for `O=C(NO)C1(NS(=O)(=O)c2ccc(Oc3ccc(F)cc3)cc2)CCOCC1`, the outcome was inactive.
For `c1ccc2c(c1)-c1cccc3c1c-2cc1ccccc13`, the call was inactive.
The same measure, in the same setting: the same measure for `CCCOc1ccc(S(=O)(=O)N2CCN(CC)CC2)cc1-c1nc2c(CC)n(Cc3ccccn3)nc2c(=O)[nH]1`: “inactive”; for `CCCCCCCCCCCCCCO`: “inactive”.

As a reminder, the AC50 is the concentration giving half of the maximal activity seen.
